Experimental data: PubChem BioAssay (NCI)
About 79,000 compounds went through this panel and 15% of them were active in at least one assay; those are over-represented in the sample as a whole. A number with no mark means an inactive call. Calls of active or inactive are those of the source. Rule as the data show it: active = growth inhibition above about 70%; inactive = the rest.

What was measured:
[1] = NCI Yeast Anticancer Drug Screen. Data for the wt1 strain (AID 149);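 also: 0% = growth of vehicle-treated wt1 cultures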; details: S. cerevisiae wt1 strain (SPY 50644) growth inhibition, active compounds read high
Summary of the method: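 wt1 yeast, compound-treated; % growth inhibition vs vehicle control.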

[2] = NCI Yeast Anticancer Drug Screen. Data for the rad50EPP+ strain (AID 151);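 also: 0% = growth of vehicle-treated control cultures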; details: S. cerevisiae rad50 mutant strain, active compounds read high
Summary of the method: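 Exposing the rad50EPP+ strain to each compound, growth was compared with vehicle-only cultures to give inhibition.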

[3] = NCI Yeast Anticancer Drug Screen. Data for the mgt1 strain (AID 153); details: S. cerevisiae mgt1 mutant growth inhibition, active compounds read high
Summary of the method: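 Genetically defined yeast (mgt1) treated with compound; inhibition of growth expressed against vehicle-treated controls.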

[4] = NCI Yeast Anticancer Drug Screen. Data for the rad50 strain (AID 155);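 also: 0% = growth of vehicle-only cultures of the same strain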; details: S. cerevisiae rad50 strain growth inhibition, active compounds read high
Summary of the method: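 Genetically altered yeast (DNA repair pathway); compound treatment; growth inhibition vs vehicle ctrl.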

[5] = NCI Yeast Anticancer Drug Screen. Data for the mec2-1 strain (AID 157); details: S. cerevisiae mec2-1 strain, active compounds read high
Summary of the method: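 Readout is yeast growth inhibition, normalised to vehicle-treated controls, in the mec2-1 strain exposed to compound.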

[6] = NCI Yeast Anticancer Drug Screen. Data for the rad14 strain (AID 159);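 also: 0% = growth of vehicle-treated control cultures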; details: S. cerevisiae rad14 strain growth inhibition, active compounds read high
Summary of the method: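 Test compounds were applied to a repair-deficient yeast strain. Its growth was then compared with that of cultures given vehicle alone, and inhibition was expressed relative to those controls.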

[7] = NCI Yeast Anticancer Drug Screen. Data for the sgs1 mgt1 strain (AID 161);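 also: 0% = growth of cultures given vehicle only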; details: S. cerevisiae sgs1 mgt1 strain, active compounds read high
Summary of the method: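 This yeast growth screen uses a strain with defined DNA-repair lesions; compound-treated growth is compared with vehicle-treated growth.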

[8] = NCI Yeast Anticancer Drug Screen. Data for the CLN2oe strain (AID 163);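 also: 0% = growth of vehicle-only control cultures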; details: S. cerevisiae CLN2oe strain, active compounds read high
Summary of the method: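 Values reflect how much compound exposure reduced yeast growth, referenced to vehicle-exposed cells. Assay organism is a strain with a defined genetic change affecting cell-cycle control.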

[9] = NCI Yeast Anticancer Drug Screen. Data for the cln2 rad14 strain (AID 165);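 also: 0% = growth equal to vehicle treated cultures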; details: S. cerevisiae cln2 rad14 strain, active compounds read high
Summary of the method: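 Relative to vehicle controls, growth inhibition of compound-treated cln2 rad14 yeast was recorded.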

[10] = NCI Yeast Anticancer Drug Screen. Data for the bub3 strain (AID 167); details: S. cerevisiae bub3 mutant strain, active compounds read high
Summary of the method: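 Yeast carrying a defined mutation is treated with each compound, and growth is compared with that of vehicle-exposed cells to give inhibition.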

[11] = NCI Yeast Anticancer Drug Screen. Data for the wt2 strain (AID 169);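 also: 0% = growth of vehicle-treated yeast cultures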; details: S. cerevisiae wt2 strain growth inhibition, active compounds read high
Summary of the method: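 Values express reduction in yeast growth under compound treatment, referenced to vehicle-treated cells.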

[12] = NCI Yeast Anticancer Drug Screen. Data for the mlh1 strain (AID 171);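 also: 0% = growth of vehicle-treated control cultures of the same strain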; details: S. cerevisiae mlh1 strain growth inhibition, active compounds read high
Summary of the method: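 Steps: expose the defined-mutant yeast strain to compound; expose a parallel culture to vehicle; measure growth; express compound effect as inhibition relative to the vehicle culture.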

[13] = NCI Yeast Anticancer Drug Screen. Data for the sgs1 strain (AID 173);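 also: 0% = growth of vehicle-only control cultures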; details: S. cerevisiae sgs1 mutant, active compounds read high
Summary of the method: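 Treat defined-mutant yeast with compound; measure growth; calculate inhibition relative to vehicle-treated cells.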

[14] = NCI Yeast Anticancer Drug Screen. Data for the mlh1 rad18 strain (AID 175); details: S. cerevisiae mlh1 rad18 strain growth inhibition, active compounds read high
Summary of the method: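 Test agents were incubated with a yeast strain of defined genotype (DNA damage repair defect). Inhibition of growth was derived by comparison with vehicle-exposed cultures.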

[15] = NCI Yeast Anticancer Drug Screen. Data for the rad18 strain (AID 177); details: S. cerevisiae rad18 mutant growth inhibition, active compounds read high
Summary of the method: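 A genetically defined yeast mutant impaired in DNA damage repair was treated with test compounds, then its growth was measured against cultures receiving vehicle alone.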

[16] = NCI Yeast Anticancer Drug Screen. Data for the rad52 strain (AID 147);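 also: 0% = growth of vehicle-treated control cultures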; details: S. cerevisiae rad52 mutant growth inhibition, active compounds read high
Summary of the method: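 Screen used a yeast mutant impaired in DNA repair. After compound exposure, growth was measured. Values reflect inhibition compared with vehicle-treated cells.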

[17] = at 5.0 µM (retest, dose inferred, filed as 0.5)
[18] = at 50.0 µM (retest, dose inferred, filed as 5.0)

CN(C)CC(CN(C)C)C(=O)/C=C/c1ccc(Cl)cc1Cl
growth inhibition ([1]; at 1.2 µM): -1%
growth inhibition ([1]; at 3.7 µM): -2%
growth inhibition ([1]; at 11.0 µM): -6%
growth inhibition ([1]; at 33.0 µM): 98% (active)
growth inhibition ([1]; at 100.0 µM): 98% (active)
growth inhibition ([2]; at 1.2 µM): -2%
growth inhibition ([2]; at 3.7 µM): -2%
growth inhibition ([2]; at 11.0 µM): 6%
growth inhibition ([2]; at 33.0 µM): 98% (active)
growth inhibition ([2]; at 100.0 µM): 98% (active)
growth inhibition ([3]; at 1.2 µM): -2%
growth inhibition ([3]; at 3.7 µM): -2%
growth inhibition ([3]; at 11.0 µM): 3%
growth inhibition ([3]; at 33.0 µM): 99% (active)
growth inhibition ([3]; at 100.0 µM): 98% (active)
growth inhibition ([4]; at 1.2 µM): -1%
growth inhibition ([4]; at 3.7 µM): 0%
growth inhibition [4, 17]: 93% (active)
growth inhibition ([4]; at 11.0 µM): 13%
growth inhibition ([4]; at 33.0 µM): 98% (active)
growth inhibition [4, 18]: 98% (active)
growth inhibition ([4]; at 50.0 µM): 54.5%
growth inhibition ([4]; at 100.0 µM): 97% (active)
growth inhibition ([5]; at 1.2 µM): -3%
growth inhibition ([5]; at 3.7 µM): -4%
growth inhibition [5, 17]: 13%
growth inhibition ([5]; at 11.0 µM): 6%
growth inhibition ([5]; at 33.0 µM): 98% (active)
growth inhibition [5, 18]: 99% (active)
growth inhibition ([5]; at 50.0 µM): 42.2%
growth inhibition ([5]; at 100.0 µM): 98% (active)
growth inhibition ([6]; at 1.2 µM): -2%
growth inhibition ([6]; at 3.7 µM): -2%
growth inhibition ([6]; at 11.0 µM): 17%
growth inhibition ([6]; at 33.0 µM): 99% (active)
growth inhibition ([6]; at 100.0 µM): 97% (active)
growth inhibition [7, 17]: 15%
growth inhibition [7, 18]: 99% (active)
growth inhibition ([7]; at 50.0 µM): 48.7%
growth inhibition ([8]; at 1.2 µM): -1%
growth inhibition ([8]; at 3.7 µM): -3%
growth inhibition ([8]; at 11.0 µM): -1%
growth inhibition ([8]; at 33.0 µM): 98% (active)
growth inhibition ([8]; at 100.0 µM): 97% (active)
growth inhibition [9, 17]: 0%
growth inhibition [9, 18]: 98% (active)
growth inhibition ([9]; at 50.0 µM): 43.8%
growth inhibition ([10]; at 1.2 µM): -3%
growth inhibition ([10]; at 3.7 µM): -4%
growth inhibition [10, 17]: -10%
growth inhibition ([10]; at 11.0 µM): -3%
growth inhibition ([10]; at 33.0 µM): 98% (active)
growth inhibition [10, 18]: 98% (active)
growth inhibition ([10]; at 50.0 µM): 99% (active)
growth inhibition ([10]; at 100.0 µM): 97% (active)
growth inhibition ([11]; at 1.2 µM): -2%
growth inhibition ([11]; at 3.7 µM): -5%
growth inhibition ([11]; at 11.0 µM): 2%
growth inhibition ([11]; at 33.0 µM): 98% (active)
growth inhibition ([11]; at 100.0 µM): 98% (active)
growth inhibition ([12]; at 1.2 µM): -3%
growth inhibition ([12]; at 3.7 µM): -5%
growth inhibition ([12]; at 11.0 µM): 10%
growth inhibition ([12]; at 33.0 µM): 99% (active)
growth inhibition ([12]; at 100.0 µM): 98% (active)
growth inhibition ([13]; at 1.2 µM): -2%
growth inhibition ([13]; at 3.7 µM): -2%
growth inhibition ([13]; at 11.0 µM): 5%
growth inhibition ([13]; at 33.0 µM): 98% (active)
growth inhibition ([13]; at 100.0 µM): 98% (active)
growth inhibition [14, 17]: 6%
growth inhibition [14, 18]: 99% (active)
growth inhibition ([14]; at 50.0 µM): 45%
growth inhibition ([15]; at 1.2 µM): -4%
growth inhibition ([15]; at 3.7 µM): -3%
growth inhibition ([15]; at 11.0 µM): 14%
growth inhibition ([15]; at 33.0 µM): 98% (active)
growth inhibition ([15]; at 100.0 µM): 97% (active)

O=C1Oc2ccccc2C(=O)/C1=C/N1C(=O)N/C(=C\c2ccccc2Br)C1=O
growth inhibition ([16]; at 1.2 µM): 1%
growth inhibition ([16]; at 3.7 µM): 4%
growth inhibition ([16]; at 11.0 µM): 13%
growth inhibition ([16]; at 33.0 µM): 43%
growth inhibition ([16]; at 100.0 µM): 91% (active)
growth inhibition ([2]; at 1.2 µM): -2%
growth inhibition ([2]; at 3.7 µM): 1%
growth inhibition ([2]; at 11.0 µM): 6%
growth inhibition ([2]; at 33.0 µM): 21%
growth inhibition ([2]; at 100.0 µM): 57%
growth inhibition ([3]; at 1.2 µM): 0%
growth inhibition ([3]; at 3.7 µM): 1%
growth inhibition ([3]; at 11.0 µM): 7%
growth inhibition ([3]; at 33.0 µM): 25%
growth inhibition ([3]; at 100.0 µM): 96% (active)
growth inhibition ([4]; at 1.2 µM): -2%
growth inhibition ([4]; at 3.7 µM): -11%
growth inhibition [4, 17]: -6%
growth inhibition ([4]; at 11.0 µM): -3%
growth inhibition ([4]; at 33.0 µM): 40%
growth inhibition [4, 18]: 54%
growth inhibition ([4]; at 50.0 µM): 91.9% (active)
growth inhibition ([4]; at 100.0 µM): 95% (active)
growth inhibition ([5]; at 1.2 µM): 1%
growth inhibition ([5]; at 3.7 µM): 1%
growth inhibition [5, 17]: -15%
growth inhibition ([5]; at 11.0 µM): 7%
growth inhibition ([5]; at 33.0 µM): 27%
growth inhibition [5, 18]: 5%
growth inhibition ([5]; at 50.0 µM): 56.1%
growth inhibition ([5]; at 100.0 µM): 86% (active)
growth inhibition ([6]; at 1.2 µM): 1%
growth inhibition ([6]; at 3.7 µM): 2%
growth inhibition ([6]; at 11.0 µM): 13%
growth inhibition ([6]; at 33.0 µM): 59%
growth inhibition ([6]; at 100.0 µM): 97% (active)
growth inhibition [7, 17]: -3%
growth inhibition [7, 18]: 17%
growth inhibition ([7]; at 50.0 µM): 89.7% (active)
growth inhibition ([8]; at 1.2 µM): -3%
growth inhibition ([8]; at 3.7 µM): 4%
growth inhibition ([8]; at 11.0 µM): 14%
growth inhibition ([8]; at 33.0 µM): 33%
growth inhibition ([8]; at 100.0 µM): 56%
growth inhibition [9, 17]: 15%
growth inhibition [9, 18]: 13%
growth inhibition ([9]; at 50.0 µM): 39.5%
growth inhibition ([10]; at 1.2 µM): 0%
growth inhibition ([10]; at 3.7 µM): -1%
growth inhibition [10, 17]: 7%
growth inhibition ([10]; at 11.0 µM): 6%
growth inhibition ([10]; at 33.0 µM): 29%
growth inhibition [10, 18]: 33%
growth inhibition ([10]; at 50.0 µM): 94.5% (active)
growth inhibition ([10]; at 100.0 µM): 83% (active)
growth inhibition ([11]; at 1.2 µM): 1%
growth inhibition ([11]; at 3.7 µM): 2%
growth inhibition ([11]; at 11.0 µM): 6%
growth inhibition ([11]; at 33.0 µM): 33%
growth inhibition ([11]; at 100.0 µM): 96% (active)
growth inhibition ([13]; at 1.2 µM): 2%
growth inhibition ([13]; at 3.7 µM): 5%
growth inhibition ([13]; at 11.0 µM): 14%
growth inhibition ([13]; at 33.0 µM): 54%
growth inhibition ([13]; at 100.0 µM): 96% (active)
growth inhibition [14, 17]: 4%
growth inhibition [14, 18]: 52%
growth inhibition ([14]; at 50.0 µM): 95.5% (active)
growth inhibition ([15]; at 1.2 µM): -1%
growth inhibition ([15]; at 3.7 µM): 1%
growth inhibition ([15]; at 11.0 µM): 6%
growth inhibition ([15]; at 33.0 µM): 51%
growth inhibition ([15]; at 100.0 µM): 94% (active)
